Targets with a hit are over-represented here; the source holds about 8,800 in all. About 0.5% of all pairs of compound and target were hits. Values without a mark were called inactive.
How the values were obtained:
Test in all cases: log2 fold change, soluble protein after heating vs DMSO (PISA); higher = thermal stabilisation; K562 lysate, 10 uM; active = over 0.2 and 3.5 SD of the protein, either way, in both replicates (recomputed)
lapatinib = compound: CS(=O)(=O)CCNCc1ccc(-c2ccc3ncnc(Nc4ccc(OCc5cccc(F)c5)c(Cl)c4)c3c2)o1 [lapatinib]
In short: (§1)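 Thermal stability, expressed as log-two fold change relative to solvent controls, is given from duplicates. Crude K562 extract in PBS pH 7.4 with 1 mM MgCl2, at 1 mg/mL protein, was treated with 10 μM compound for 30 min and heated in aliquots for 3 min across 48°C-58°C. After pooling, adjustment to 0.5% NP-40 at 4°C and centrifugation at 21,000xg for 90 min, supernatant protein was measured by TMTpro 16plex LC-MS/MS with channel sums equalised.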

pictilisib = compound: CS(=O)(=O)N1CCN(Cc2cc3nc(-c4cccc5[nH]ncc45)nc(N4CCOCC4)c3s2)CC1 [pictilisib]
In short: as §1

crizotinib = compound: C[C@@H](Oc1cc(-c2cnn(C3CCNCC3)c2)cnc1N)c1c(Cl)ccc(F)c1Cl [crizotinib]
In short: as §1

[1] = compound: C[C@H](C1=CC=C(C=C1)C(=O)NC2=C3C=CNC3=NC=C2)N
In short: as §1

duvelisib = compound: C[C@H](Nc1ncnc2nc[nH]c12)c1cc2cccc(Cl)c2c(=O)n1-c1ccccc1 [duvelisib]
In short: as §1

gandotinib = compound: Cc1cc(Nc2cc(CN3CCOCC3)c3nc(C)c(Cc4ccc(Cl)cc4F)n3n2)n[nH]1 [gandotinib]
In short: as §1

tozasertib = compound: Cc1cc(Nc2cc(N3CCN(C)CC3)nc(Sc3ccc(NC(=O)C4CC4)cc3)n2)n[nH]1 [tozasertib]
In short: as §1

doramapimod = compound: Cc1ccc(-n2nc(C(C)(C)C)cc2NC(=O)Nc2ccc(OCCN3CCOCC3)c3ccccc23)cc1 [doramapimod]
In short: as §1

bafetinib = compound: Cc1ccc(NC(=O)c2ccc(CN3CC[C@H](N(C)C)C3)c(C(F)(F)F)c2)cc1Nc1nccc(-c2cncnc2)n1 [bafetinib]
In short: as §1

[2] = compound: Cc1cccc(CC(=O)N2CCc3c2ccc(-c2cn(C)c4ncnc(N)c24)c3F)n1
In short: as §1

nilotinib = compound: Cc1cn(-c2cc(NC(=O)c3ccc(C)c(Nc4nccc(-c5cccnc5)n4)c3)cc(C(F)(F)F)c2)cn1 [nilotinib]
In short: as §1

[3] = compound: Cc1nc(Nc2n[nH]c3c2CN(C(=O)N[C@H](CN(C)C)c2ccccc2)C3(C)C)c2sccc2n1
In short: as §1

dasatinib = compound: Cc1nc(Nc2ncc(C(=O)Nc3c(C)cccc3Cl)s2)cc(N2CCN(CCO)CC2)n1 [dasatinib]
In short: as §1

[4] = compound: Cc1ncc(-c2ccnc(Nc3ccc(S(C)(=O)=O)cc3)n2)n1C(C)C
In short: as §1

[5] = compound: Cn1cc(-c2ccc3c(c2)CCN3C(=O)Cc2cccc(C(F)(F)F)c2)c2c(N)ncnc21
In short: as §1

quisinostat = compound: Cn1cc(CNCC2CCN(c3ncc(C(=O)NO)cn3)CC2)c2ccccc21 [quisinostat]
In short: as §1

tipifarnib = compound: Cn1cncc1[C@@](N)(c1ccc(Cl)cc1)c1ccc2c(c1)c(-c1cccc(Cl)c1)cc(=O)n2C [tipifarnib]
In short: as §1

[6] = compound: NC(=O)Nc1cc(-c2cccc(F)c2)sc1C(=O)N[C@H]1CCCNC1
In short: as §1

[7] = compound: NC(=O)c1cnc(N[C@@H]2CCCC[C@@H]2N)nc1Nc1cccc(-n2nccn2)c1
In short: as §1

[8] = compound: NC1(c2ccc(-c3nc4ccn5c(=O)[nH]nc5c4cc3-c3ccccc3)cc2)CCC1
In short: as §1

Sequence of UniProt Q8N7R7 (Q8N7R7 whole entry, looked up): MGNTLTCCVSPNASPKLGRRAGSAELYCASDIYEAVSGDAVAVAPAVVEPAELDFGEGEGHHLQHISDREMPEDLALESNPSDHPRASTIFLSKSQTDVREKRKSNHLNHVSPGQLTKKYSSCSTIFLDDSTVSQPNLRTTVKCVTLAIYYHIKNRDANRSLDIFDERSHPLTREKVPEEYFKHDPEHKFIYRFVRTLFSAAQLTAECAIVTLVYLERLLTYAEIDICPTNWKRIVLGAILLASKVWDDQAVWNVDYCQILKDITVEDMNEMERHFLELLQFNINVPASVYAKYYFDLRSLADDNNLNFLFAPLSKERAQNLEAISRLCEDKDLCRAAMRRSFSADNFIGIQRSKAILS
Sequence of UniProt P83916 (P83916 whole entry, looked up): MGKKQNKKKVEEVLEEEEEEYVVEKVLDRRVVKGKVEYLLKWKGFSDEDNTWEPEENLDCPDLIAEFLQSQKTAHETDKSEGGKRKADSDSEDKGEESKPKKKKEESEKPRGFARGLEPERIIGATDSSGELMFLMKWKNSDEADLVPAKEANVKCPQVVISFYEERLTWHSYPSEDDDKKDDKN
Sequence of UniProt Q9BYV8 (Q9BYV8 whole entry, looked up): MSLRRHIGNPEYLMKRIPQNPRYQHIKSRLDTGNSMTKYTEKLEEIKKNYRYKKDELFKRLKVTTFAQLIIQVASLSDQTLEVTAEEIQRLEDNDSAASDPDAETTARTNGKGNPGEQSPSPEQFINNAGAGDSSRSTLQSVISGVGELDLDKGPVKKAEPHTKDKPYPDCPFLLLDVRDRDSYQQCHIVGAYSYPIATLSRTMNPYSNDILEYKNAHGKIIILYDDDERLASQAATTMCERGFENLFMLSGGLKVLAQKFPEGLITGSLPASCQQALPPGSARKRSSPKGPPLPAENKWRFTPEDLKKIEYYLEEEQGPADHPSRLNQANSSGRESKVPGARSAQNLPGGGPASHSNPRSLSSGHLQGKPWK
Sequence of UniProt Q8NBU5 (Q8NBU5 whole entry, looked up): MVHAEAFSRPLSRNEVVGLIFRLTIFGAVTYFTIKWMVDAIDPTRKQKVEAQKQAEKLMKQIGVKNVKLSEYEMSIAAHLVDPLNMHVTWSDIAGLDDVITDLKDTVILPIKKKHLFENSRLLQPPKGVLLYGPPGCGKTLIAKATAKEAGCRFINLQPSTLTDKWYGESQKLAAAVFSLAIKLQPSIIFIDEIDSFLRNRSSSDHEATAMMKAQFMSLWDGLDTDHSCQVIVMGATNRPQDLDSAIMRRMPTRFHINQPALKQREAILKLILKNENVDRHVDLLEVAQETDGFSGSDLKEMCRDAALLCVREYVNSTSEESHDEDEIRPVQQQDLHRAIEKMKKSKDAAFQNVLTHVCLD
Sequence of UniProt Q8N4Q1 (Q8N4Q1 whole entry, looked up): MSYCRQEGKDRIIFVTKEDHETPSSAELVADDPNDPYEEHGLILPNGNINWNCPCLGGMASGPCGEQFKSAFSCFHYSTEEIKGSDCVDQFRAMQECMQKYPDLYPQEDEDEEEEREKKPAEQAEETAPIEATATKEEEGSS
Sequence of UniProt Q9Y2V2 (Q9Y2V2 whole entry, looked up): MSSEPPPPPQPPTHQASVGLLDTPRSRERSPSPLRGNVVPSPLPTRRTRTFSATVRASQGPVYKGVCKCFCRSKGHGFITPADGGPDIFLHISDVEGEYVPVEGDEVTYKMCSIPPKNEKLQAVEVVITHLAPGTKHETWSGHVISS
Sequence of UniProt P51946 (P51946 whole entry, looked up): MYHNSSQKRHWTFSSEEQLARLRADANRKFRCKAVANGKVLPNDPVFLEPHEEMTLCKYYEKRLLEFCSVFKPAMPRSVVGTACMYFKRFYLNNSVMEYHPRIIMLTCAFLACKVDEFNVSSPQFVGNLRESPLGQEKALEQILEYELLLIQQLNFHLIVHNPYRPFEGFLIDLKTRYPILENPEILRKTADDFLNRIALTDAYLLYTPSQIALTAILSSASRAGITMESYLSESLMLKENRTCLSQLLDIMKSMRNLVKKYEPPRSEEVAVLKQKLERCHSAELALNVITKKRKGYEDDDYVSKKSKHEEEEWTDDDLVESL
Sequence of UniProt O75808 (O75808 whole entry, looked up): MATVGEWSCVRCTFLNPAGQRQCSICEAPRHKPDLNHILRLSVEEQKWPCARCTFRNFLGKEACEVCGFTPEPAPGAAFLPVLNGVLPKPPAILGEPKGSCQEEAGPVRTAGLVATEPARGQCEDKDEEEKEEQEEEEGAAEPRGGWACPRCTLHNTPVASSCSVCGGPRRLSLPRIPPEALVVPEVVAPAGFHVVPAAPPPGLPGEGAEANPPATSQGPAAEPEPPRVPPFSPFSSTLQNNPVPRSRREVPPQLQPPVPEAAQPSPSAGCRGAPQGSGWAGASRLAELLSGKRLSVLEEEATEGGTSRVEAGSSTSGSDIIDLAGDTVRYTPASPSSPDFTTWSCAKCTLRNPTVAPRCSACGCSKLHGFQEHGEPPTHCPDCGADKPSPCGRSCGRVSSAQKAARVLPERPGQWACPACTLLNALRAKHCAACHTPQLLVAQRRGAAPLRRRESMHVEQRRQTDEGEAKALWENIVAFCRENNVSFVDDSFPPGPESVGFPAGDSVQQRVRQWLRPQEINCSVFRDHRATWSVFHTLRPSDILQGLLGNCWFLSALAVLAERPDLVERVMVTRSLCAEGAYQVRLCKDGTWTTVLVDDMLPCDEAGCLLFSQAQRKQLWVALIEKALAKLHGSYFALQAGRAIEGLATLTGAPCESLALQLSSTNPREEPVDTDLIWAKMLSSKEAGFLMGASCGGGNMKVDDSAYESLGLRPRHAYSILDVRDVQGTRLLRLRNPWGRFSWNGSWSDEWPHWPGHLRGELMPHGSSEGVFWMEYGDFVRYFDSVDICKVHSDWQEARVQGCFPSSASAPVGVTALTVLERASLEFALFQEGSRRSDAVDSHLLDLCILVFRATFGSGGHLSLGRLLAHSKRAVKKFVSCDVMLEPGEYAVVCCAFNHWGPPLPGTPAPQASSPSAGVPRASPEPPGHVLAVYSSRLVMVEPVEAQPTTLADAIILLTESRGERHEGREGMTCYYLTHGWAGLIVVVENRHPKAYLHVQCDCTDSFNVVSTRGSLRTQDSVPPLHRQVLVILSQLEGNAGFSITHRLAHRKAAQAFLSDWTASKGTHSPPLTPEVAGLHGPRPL
Sequence of UniProt Q9HD20 (Q9HD20 whole entry, looked up): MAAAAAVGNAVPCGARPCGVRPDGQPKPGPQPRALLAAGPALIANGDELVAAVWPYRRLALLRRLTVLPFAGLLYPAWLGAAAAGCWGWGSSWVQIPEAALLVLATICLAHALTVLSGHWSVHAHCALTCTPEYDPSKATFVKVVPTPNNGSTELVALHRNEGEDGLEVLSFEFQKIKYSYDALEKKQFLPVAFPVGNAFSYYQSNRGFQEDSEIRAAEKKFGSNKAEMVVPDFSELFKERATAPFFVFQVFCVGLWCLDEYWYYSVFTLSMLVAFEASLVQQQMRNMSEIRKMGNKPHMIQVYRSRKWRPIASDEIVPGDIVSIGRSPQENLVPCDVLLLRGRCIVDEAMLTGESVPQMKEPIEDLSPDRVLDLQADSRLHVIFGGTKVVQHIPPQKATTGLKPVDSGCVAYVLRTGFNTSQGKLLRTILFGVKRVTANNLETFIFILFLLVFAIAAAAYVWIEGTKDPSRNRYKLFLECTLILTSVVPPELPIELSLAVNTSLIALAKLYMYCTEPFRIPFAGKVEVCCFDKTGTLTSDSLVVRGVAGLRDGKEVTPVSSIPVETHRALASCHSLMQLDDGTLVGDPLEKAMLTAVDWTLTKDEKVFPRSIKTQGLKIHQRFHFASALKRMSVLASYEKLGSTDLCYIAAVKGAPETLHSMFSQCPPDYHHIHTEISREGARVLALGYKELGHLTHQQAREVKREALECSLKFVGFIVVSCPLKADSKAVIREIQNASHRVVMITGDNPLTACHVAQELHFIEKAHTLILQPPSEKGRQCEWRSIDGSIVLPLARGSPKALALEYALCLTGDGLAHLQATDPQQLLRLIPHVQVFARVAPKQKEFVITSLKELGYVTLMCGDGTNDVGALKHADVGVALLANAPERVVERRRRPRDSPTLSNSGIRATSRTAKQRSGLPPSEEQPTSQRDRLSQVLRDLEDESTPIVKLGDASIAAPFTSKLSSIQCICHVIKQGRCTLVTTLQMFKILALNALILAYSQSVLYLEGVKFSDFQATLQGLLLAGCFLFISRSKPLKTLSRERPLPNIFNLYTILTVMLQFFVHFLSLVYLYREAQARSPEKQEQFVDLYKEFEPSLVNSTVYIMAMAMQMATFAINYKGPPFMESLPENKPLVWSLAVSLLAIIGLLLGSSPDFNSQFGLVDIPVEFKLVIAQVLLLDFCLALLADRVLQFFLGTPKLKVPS
Sequence of UniProt O60826 (O60826 whole entry, looked up): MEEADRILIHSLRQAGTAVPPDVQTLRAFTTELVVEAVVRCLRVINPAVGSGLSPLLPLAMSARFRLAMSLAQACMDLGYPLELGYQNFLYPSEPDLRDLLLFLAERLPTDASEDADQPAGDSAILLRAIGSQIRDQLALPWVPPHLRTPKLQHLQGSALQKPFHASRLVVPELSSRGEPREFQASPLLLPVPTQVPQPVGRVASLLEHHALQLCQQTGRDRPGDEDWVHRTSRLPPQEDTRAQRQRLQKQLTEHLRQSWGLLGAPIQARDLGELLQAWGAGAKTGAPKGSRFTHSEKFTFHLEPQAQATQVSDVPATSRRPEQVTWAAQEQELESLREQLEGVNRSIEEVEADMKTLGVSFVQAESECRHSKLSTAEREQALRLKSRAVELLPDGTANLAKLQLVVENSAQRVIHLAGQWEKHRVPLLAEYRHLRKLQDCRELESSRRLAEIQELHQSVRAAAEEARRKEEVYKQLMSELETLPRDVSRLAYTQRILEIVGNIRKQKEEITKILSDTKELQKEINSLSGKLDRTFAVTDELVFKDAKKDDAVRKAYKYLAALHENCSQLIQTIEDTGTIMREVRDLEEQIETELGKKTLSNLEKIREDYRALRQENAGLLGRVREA

Row | Target | log2 fold change (lapatinib) | log2 fold change (pictilisib) | log2 fold change (crizotinib) | log2 fold change [1] | log2 fold change (duvelisib) | log2 fold change (gandotinib) | log2 fold change (tozasertib) | log2 fold change (doramapimod) | log2 fold change (bafetinib) | log2 fold change [2] | log2 fold change (nilotinib) | log2 fold change [3] | log2 fold change (dasatinib) | log2 fold change [4] | log2 fold change [5] | log2 fold change (quisinostat) | log2 fold change (tipifarnib) | log2 fold change [6] | log2 fold change [7] | log2 fold change [8]
1 | CCDC47 (UniProt Q96A33) | -0.05 | 0.005 | -0.016 | -0.012 | -0.03 | -0.145 | -0.009 | -0.018 | -0.031 | 0.049 | -0.012 | -0.009 | -0.016 | 0.025 | -0.009 | 0.006 | -0.025 | 0.014 | 0.019 | -0.023
2 | CEPT1 (UniProt Q9Y6K0) | -0.121 | -0.08 | -0.122 | -0.106 | -0.019 | -0.058 | 0.025 | -0.07 | -0.124 | 0.223 (active) | -0.053 | -0.015 | -0.018 | 0.028 | 0.06 | -0.021 | -0.068 | 0.028 | -0.008 | -0.094
3 | CAPN15 (UniProt O75808) | 0.063 | -0.046 | -0.047 | 0.004 | -0.022 | -0.033 | 0.042 | 0.106 | -0.003 | -0.01 | 0.018 | -0.045 | -0.124 | 0.014 | 0.007 | 0 | 0.04 | 0.025 | -0.08 | 0.054
4 | CCNH (UniProt P51946) | 0.005 | -0.012 | 0.012 | 0.026 | 0.072 | -0.002 | 0.013 | 0.037 | -0.022 | -0.023 | -0.013 | 0.106 | 0.03 | -0.001 | 0.015 | 0.016 | -0.043 | -0.009 | 0.026 | 0.013
5 | ATG13 isoform 2 (UniProt O75143) | 0.018 | 0.014 | -0.022 | -0.271 (active) | 0.016 | 0.172 | 0.05 | 0.049 | -0.123 | 0.137 | -0.034 | 0.036 | 0.002 | 0.028 | -0.069 | -0.052 | -0.018 | 0.059 | 0 | -0.014
6 | CARHSP1 (UniProt Q9Y2V2) | -0.014 | -0.08 | 0.011 | -0.053 | 0.003 | 0.047 | 0.003 | -0.012 | -0.033 | 0.019 | 0.037 | -0.037 | 0.017 | -0.004 | -0.04 | -0.006 | 0.035 | -0.034 | -0.026 | -0.001
7 | CBX1 (UniProt P83916) | 0.052 | -0.006 | 0.023 | 0.279 (active) | 0.03 | -0.143 | -0.05 | -0.034 | 0.025 | -0.138 | 0.006 | -0.003 | 0.017 | 0 | -0.027 | -0.004 | -0.008 | -0.004 | 0.062 | 0.012
8 | ATAD1 (UniProt Q8NBU5) | -0.158 | 0.012 | -0.022 | -0.081 | -0.051 | 0.386 (active) | 0.017 | 0.015 | -0.008 | 0.012 | 0.073 | -0.015 | 0.001 | -0.153 | 0.039 | -0.072 | -0.072 | -0.001 | 0.027 | -0.031
9 | CCDC22 (UniProt O60826) | -0.002 | -0.017 | -0.036 | -0.014 | -0.016 | -0.056 | 0.03 | 0.023 | -0.035 | -0.005 | 0.007 | -0.018 | -0.055 | -0.005 | -0.006 | -0.006 | 0.012 | 0.041 | 0.025 | -0.017
10 | BMS1 (UniProt Q14692) | -0.029 | -0.052 | -0.058 | -0.018 | -0.036 | 0.043 | 0.018 | 0.047 | -0.032 | 0.045 | 0.024 | 0.024 | -0.02 | -0.045 | -0.01 | -0.097 | 0 | 0.006 | 0.015 | -0.019
11 | CCNYL1 (UniProt Q8N7R7) | 0.018 | -0.012 | -0.015 | -0.201 | -0.003 | 0.085 | 0.052 | -0.004 | 0.006 | 0.067 | -0.001 | -0.033 | 0.034 | 0.043 | -0.003 | -0.078 | -0.08 | 0.008 | 0.075 | -0.006
12 | ATP13A1 (UniProt Q9HD20) | -0.115 | -0.011 | 0.123 | 0.047 | -0.004 | -0.073 | 0.068 | -0.053 | -0.033 | 0.043 | 0.009 | 0.004 | 0.102 | 0.003 | 0.005 | 0.001 | -0.109 | -0.044 | 0.07 | 0.065
13 | CEP41 (UniProt Q9BYV8) | -0.017 | 0.039 | 0.062 | 0.047 | -0.013 | 0.003 | 0.086 | 0.044 | -0.067 | 0.007 | 0.001 | 0.034 | 0.043 | -0.008 | -0.077 | -0.068 | -0.027 | -0.128 | 0.066 | 0.076
14 | CHAF1A (UniProt Q13111) | 0.014 | 0.063 | 0.012 | -0.054 | -0.035 | 0.009 | -0.023 | 0.026 | -0.075 | -0.005 | -0.027 | 0.032 | -0.068 | 0.008 | -0.032 | -0.053 | 0.019 | -0.001 | -0.031 | 0.036
15 | CDK5 (UniProt Q00535) | -0.094 | 0.095 | -0.031 | -0.024 | 0.03 | 0.451 | 0.014 | 0.423 | -0.008 | -0.023 | -0.013 | 0.23 | 0.022 | 0.541 (active) | 0.019 | -0.132 | 0.003 | 0.044 | 0.05 | -0.112
16 | CHCHD4 isoform 2 (UniProt Q8N4Q1) | 0.045 | 0.092 | -0.085 | -0.316 | 0.022 | 0.217 | -0.041 | 0.047 | -0.029 | 0.198 | -0.029 | 0.023 | -0.035 | -0.031 | -0.018 | -0.156 | 0.018 | 0.032 | -0.008 | -0.028
